Measured values: PubChem BioAssay
Values without a mark were called inactive. For some assays here: Results with a measured potency or affinity are listed apart. Activity calls are given as the source filed them. Unless noted, no rule for the calls is given here.

Legend:
[1] = antimalarial activity against Dd2 strain (AID 2302;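 active = growth inhibition above 50% at the single 2 µM test dose, taken to imply half-maximal potency below 2 µM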;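 also: 0% = DMSO untreated growth and 100% = chloroquine plus artemisinin killed control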); details: P. falciparum Dd2 in RBCs, LDH growth readout, 72 h; at 2 µM; hits give high values
[2] = HepG2 cytotoxicity, primary screen, cytotoxicity control for P. falciparum antimalarial project, cell-based, ATP luminescence (AID 2303;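 active = inhibition above 50%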;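 also: 0% = DMSO wells and 100% = digitonin-killed cells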); details: HepG2 viability, 24-48 h, at 10 µM, hits give high values
[3] = biological target: L-lactate dehydrogenase (Plasmodium falciparum (isolate CDC / Honduras)) (UniProt Q27743); assay: PfLDH activity inhibition – cell lysate, 3D7 strain, counter-screen for P. falciparum growth inhibition project (AID 2304);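 also: 0% = vehicle and 100% = reference inhibitor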; details: P. falciparum 3D7 crude extract, LDH APAD/NBT absorbance; at 2 µM; hits give high values
Chain of L-lactate dehydrogenase (Plasmodium falciparum (isolate CDC / Honduras)) (Q27743 whole entry, looked up): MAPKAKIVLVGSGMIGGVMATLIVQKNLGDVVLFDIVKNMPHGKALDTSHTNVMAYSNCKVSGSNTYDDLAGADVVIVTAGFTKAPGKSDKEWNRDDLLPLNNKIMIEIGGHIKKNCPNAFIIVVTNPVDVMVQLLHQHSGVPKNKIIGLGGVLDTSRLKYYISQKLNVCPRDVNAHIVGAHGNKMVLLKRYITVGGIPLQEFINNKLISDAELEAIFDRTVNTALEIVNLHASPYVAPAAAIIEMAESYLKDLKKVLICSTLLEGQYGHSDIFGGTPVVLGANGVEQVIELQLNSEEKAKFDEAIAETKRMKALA

[4] = inhibition of 3D7 malaria parasite growth – strain 3D7 (AID 2306);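 also: 0% = DMSO wells and 100% = chloroquine plus artemisinin control wells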; details: P. falciparum 3D7 erythrocytic growth, LDH absorbance, 72 h; at 2 µM; hits give high values
[5] = biological target: Calcium-dependent protein kinase 1 (Plasmodium falciparum (isolate 3D7)) (UniProt P62344); assay: PfCDPK1 kinase inhibitors, biochemical, TCAMS library (AID 1159585; cut-off not given, nearly all actives have IC50 up to about 0.98 µM;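 also: inhibitors leave more ATP so luminescence rises with inhibition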); details: recombinant PfCDPK1, Kinase-Glo ATP depletion luminescence
Chain of Calcium-dependent protein kinase 1 (Plasmodium falciparum (isolate 3D7)) (P62344 whole entry, looked up): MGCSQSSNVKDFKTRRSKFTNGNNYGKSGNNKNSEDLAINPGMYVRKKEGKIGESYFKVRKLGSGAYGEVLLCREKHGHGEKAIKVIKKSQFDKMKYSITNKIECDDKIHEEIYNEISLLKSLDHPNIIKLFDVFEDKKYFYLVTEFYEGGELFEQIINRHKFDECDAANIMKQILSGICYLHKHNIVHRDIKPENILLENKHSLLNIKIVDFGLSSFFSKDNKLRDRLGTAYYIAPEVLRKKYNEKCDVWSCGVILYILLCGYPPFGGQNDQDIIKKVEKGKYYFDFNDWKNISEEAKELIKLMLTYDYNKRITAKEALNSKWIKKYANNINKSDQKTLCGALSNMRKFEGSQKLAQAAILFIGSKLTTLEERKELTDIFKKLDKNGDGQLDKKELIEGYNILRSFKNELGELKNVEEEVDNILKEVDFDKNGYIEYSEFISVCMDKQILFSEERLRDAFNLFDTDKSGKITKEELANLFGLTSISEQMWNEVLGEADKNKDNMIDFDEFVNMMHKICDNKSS

[6] = biological target: Plasmodium falciparum protein kinase 6 (PK6, PF3D7_1337100) (UniProt Q8IDW1); assay: PfPK6 kinase inhibitors, biochemical, TCAMS library (AID 1159586); details: recombinant PfPK6, Kinase-Glo ATP depletion luminescence
Chain of Plasmodium falciparum protein kinase 6 (PK6, PF3D7_1337100) (Q8IDW1 1-305): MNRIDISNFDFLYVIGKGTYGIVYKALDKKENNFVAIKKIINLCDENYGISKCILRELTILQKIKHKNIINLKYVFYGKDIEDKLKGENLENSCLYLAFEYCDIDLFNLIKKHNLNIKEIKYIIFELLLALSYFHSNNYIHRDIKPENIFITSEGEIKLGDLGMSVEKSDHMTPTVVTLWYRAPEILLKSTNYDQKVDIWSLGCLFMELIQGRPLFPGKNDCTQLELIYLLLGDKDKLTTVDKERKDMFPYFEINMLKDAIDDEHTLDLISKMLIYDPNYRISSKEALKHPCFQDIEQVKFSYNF

[7] = biological target: Protein kinase 7 (PK7), Plasmodium falciparum 3D7 (PF3D7_0213400) (UniProt Q7YTF7); assay: inhibition of Plasmodium PK7 catalytic activity – biochemical, TCAMS antimalarial set, Kinase-Glo luminescence (AID 1159587); details: recombinant PfPK7, Kinase-Glo ATP depletion luminescence
Chain of Protein kinase 7 (PK7), Plasmodium falciparum 3D7 (PF3D7_0213400) (Q7YTF7 1-343): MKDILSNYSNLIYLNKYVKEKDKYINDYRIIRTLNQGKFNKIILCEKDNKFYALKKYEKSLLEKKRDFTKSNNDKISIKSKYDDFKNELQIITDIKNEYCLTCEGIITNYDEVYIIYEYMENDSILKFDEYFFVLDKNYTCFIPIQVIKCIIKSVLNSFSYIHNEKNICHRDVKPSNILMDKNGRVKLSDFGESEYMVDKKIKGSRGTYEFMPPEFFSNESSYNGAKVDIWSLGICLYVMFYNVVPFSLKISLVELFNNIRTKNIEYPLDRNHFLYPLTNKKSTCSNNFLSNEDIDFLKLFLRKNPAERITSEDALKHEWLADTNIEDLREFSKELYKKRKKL

[8] = biological target: Calcium-dependent protein kinase 4 (Plasmodium falciparum (isolate 3D7)) (UniProt Q8IBS5); assay: PfCDPK4 kinase inhibitors, biochemical, TCAMS library (AID 1159588; cut-off not given, nearly all actives have IC50 up to about 0.91 µM); details: recombinant PfCDPK4, Kinase-Glo ATP depletion luminescence
Chain of Calcium-dependent protein kinase 4 (Plasmodium falciparum (isolate 3D7)) (Q8IBS5 whole entry, looked up): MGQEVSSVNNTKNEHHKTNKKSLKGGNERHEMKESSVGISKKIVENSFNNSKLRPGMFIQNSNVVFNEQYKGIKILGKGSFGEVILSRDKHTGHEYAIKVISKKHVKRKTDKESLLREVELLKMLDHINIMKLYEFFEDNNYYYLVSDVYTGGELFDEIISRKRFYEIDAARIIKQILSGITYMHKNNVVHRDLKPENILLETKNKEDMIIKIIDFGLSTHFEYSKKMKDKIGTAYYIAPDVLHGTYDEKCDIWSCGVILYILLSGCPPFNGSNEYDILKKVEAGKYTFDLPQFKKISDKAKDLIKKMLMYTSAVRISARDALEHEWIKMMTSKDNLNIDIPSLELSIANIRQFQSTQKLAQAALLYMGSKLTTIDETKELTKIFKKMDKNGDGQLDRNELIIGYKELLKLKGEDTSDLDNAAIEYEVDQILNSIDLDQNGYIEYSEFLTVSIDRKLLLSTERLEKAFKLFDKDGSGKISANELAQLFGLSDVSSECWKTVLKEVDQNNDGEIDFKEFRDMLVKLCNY

O=C(Nc1ccon1)c1cc(-c2cccnc2)nc2ccc(Br)cc12
growth inhibition [1]: 77% (active)
inhibition [2]: 7%
inhibition [3]: -3%
growth inhibition [4]: 99% (active)
outcome [5]: inactive
outcome [6]: inactive
outcome [7]: inactive
outcome [8]: inactive

Cc1ccc2sc(N(CCCn3ccnc3)C(=O)c3ccco3)nc2c1C
growth inhibition [1]: 98% (active)
inhibition [2]: 9%
inhibition [3]: -2%
growth inhibition [4]: 93% (active)
outcome [5]: inactive
outcome [6]: inactive
outcome [7]: inactive
outcome [8]: inactive

O=C(NC1CCCC1)c1cc2c(=O)n3ccccc3nc2nc1NCCc1ccccc1
growth inhibition [1]: 61% (active)
inhibition [2]: 19%
inhibition [3]: 2%
growth inhibition [4]: 101% (active)
outcome [5]: inactive
outcome [6]: inactive
outcome [7]: inactive
outcome [8]: inactive

CC(C)C(=O)n1ncc2c3c(N)nc(N)nc3ccc21
growth inhibition [1]: 3%
inhibition [2]: 0%
inhibition [3]: -5%
growth inhibition [4]: 87% (active)
outcome [5]: inactive
outcome [6]: inactive
outcome [7]: inactive
outcome [8]: inactive

C#CCOc1ccccc1CN1CCC(N2CCc3cc(NC(=O)c4cc(C)on4)ccc32)C1 (stereo not given)
growth inhibition [1]: 94% (active)
inhibition [2]: 16%
inhibition [3]: -2%
growth inhibition [4]: 95% (active)
outcome [5]: inactive
outcome [6]: inactive
outcome [7]: inactive
outcome [8]: inactive

COc1cc(C(=O)N2CCOC(CCN3CCC(Cc4ccc(F)cc4)CC3)(c3ccc(Cl)c(Cl)c3)C2)cc(OC)c1OC (stereo not given)
growth inhibition [1]: 58% (active)
inhibition [2]: 44%
inhibition [3]: -5%
growth inhibition [4]: 88% (active)
outcome [5]: inactive
outcome [6]: inactive
outcome [7]: inactive
outcome [8]: inactive

Cc1cc(NC(=O)Nc2ccc3sccc3c2)c2ccccc2n1
growth inhibition [1]: 57% (active)
inhibition [2]: 41%
inhibition [3]: 0%
growth inhibition [4]: 99% (active)
outcome [5]: inactive
outcome [6]: inactive
outcome [7]: inactive
outcome [8]: inactive

COc1cccc(CCc2cccc(CNC(C)=O)c2)c1
growth inhibition [1]: -2%
inhibition [2]: 2%
inhibition [3]: -2%
growth inhibition [4]: 88% (active)
outcome [5]: inactive
outcome [6]: inactive
outcome [7]: inactive
outcome [8]: inactive

Cc1cc(-c2ccc(CNC3CCN(C)CC3)cc2)ccc1S(=O)(=O)NCc1ccccc1
growth inhibition [1]: 97% (active)
inhibition [2]: 52% (active)
inhibition [3]: 5%
growth inhibition [4]: 100% (active)
outcome [5]: inactive
outcome [6]: inactive
outcome [7]: inactive
outcome [8]: inactive

Cn1cncc1CCN(Cc1ccc(-c2ccc(C(F)(F)F)cc2)cc1)C(=O)Cn1c(CCc2cccc(F)c2F)cc(=O)c2cccnc21
growth inhibition [1]: 97% (active)
inhibition [2]: 44%
inhibition [3]: -2%
growth inhibition [4]: 100% (active)
outcome [5]: inactive
outcome [6]: inactive
outcome [7]: inactive
outcome [8]: inactive

CN(C)CCC=C1c2ccccc2Sc2c(O)cc(Cl)cc21
growth inhibition [1]: 80% (active)
inhibition [2]: 8%
inhibition [3]: -9%
growth inhibition [4]: 100% (active)
outcome [5]: inactive
outcome [6]: inactive
outcome [7]: inactive
outcome [8]: inactive

N[C@@H](CCNCc1ccc(-c2cccnc2)cc1)Cc1ccc(F)c(F)c1
growth inhibition [1]: 57% (active)
inhibition [2]: 45%
inhibition [3]: 2%
growth inhibition [4]: 98% (active)
outcome [5]: inactive
outcome [6]: inactive
outcome [7]: inactive
outcome [8]: inactive

Cc1nc(N)nc(N)c1-c1cc(Cl)c(N)c(Cl)c1
growth inhibition [1]: 2%
inhibition [2]: 62% (active)
inhibition [3]: 6%
growth inhibition [4]: 94% (active)
outcome [5]: inactive
outcome [6]: inactive
outcome [7]: inactive
outcome [8]: inactive

NC(N)=NC(=O)Nc1cc(Br)c(Br)c(Br)c1
growth inhibition [1]: 89% (active)
inhibition [2]: 0%
inhibition [3]: 1%
growth inhibition [4]: 101% (active)
outcome [5]: inactive
outcome [6]: inactive
outcome [7]: inactive
outcome [8]: inactive

CCOc1ccc(-c2nonc2NC(=O)c2ccc(OC(C)C)cc2)cc1OCC
growth inhibition [1]: 100% (active)
inhibition [2]: 13%
inhibition [3]: -2%
growth inhibition [4]: 100% (active)
outcome [5]: inactive
outcome [6]: inactive
outcome [7]: inactive
outcome [8]: inactive

C=CCOC(=O)N1CCC(CNCc2cccc(-c3cccc(-c4nc5ccccc5[nH]4)c3)c2)C1 (stereo not given)
growth inhibition [1]: 46%
inhibition [2]: 16%
inhibition [3]: -3%
growth inhibition [4]: 100% (active)
outcome [5]: inactive
outcome [6]: inactive
outcome [7]: inactive
outcome [8]: inactive

COc1ccc(CCNCCCCCCNCCc2ccc(Cl)c(Cl)c2)cc1OC
growth inhibition [1]: 10%
inhibition [2]: 59% (active)
inhibition [3]: -1%
growth inhibition [4]: 101% (active)
outcome [5]: inactive
outcome [6]: inactive
outcome [7]: inactive
outcome [8]: inactive

CCCNCc1ccc(-c2ccc(CN(CCOC)C(=O)c3ccco3)cc2)nc1
growth inhibition [1]: 21%
inhibition [2]: 1%
inhibition [3]: -7%
growth inhibition [4]: 91% (active)
outcome [5]: inactive
outcome [6]: inactive
outcome [7]: inactive
outcome [8]: inactive

CCOc1cc(C(=O)NC2CCN(Cc3ccccc3)CC2)ccc1-c1nc2cc(Cl)c(Cl)cc2[nH]1
growth inhibition [1]: 99% (active)
inhibition [2]: 24%
inhibition [3]: 2%
growth inhibition [4]: 101% (active)
outcome [5]: inactive
outcome [6]: inactive
outcome [7]: inactive
outcome [8]: inactive

COc1ccc(CCNc2nc(N)c3cc(OC)c(OC)cc3n2)cc1
growth inhibition [1]: 1%
inhibition [2]: 16%
inhibition [3]: -1%
growth inhibition [4]: 100% (active)
outcome [5]: inactive
outcome [6]: inactive
outcome [7]: inactive
outcome [8]: inactive

c1ccc(-c2[nH]ncc2Nc2ccnc3ccccc23)nc1
growth inhibition [1]: 98% (active)
inhibition [2]: 36%
inhibition [3]: 1%
growth inhibition [4]: 100% (active)
outcome [5]: inactive
outcome [6]: inactive
outcome [7]: inactive
outcome [8]: inactive

CC(C)CCNCc1ccc(OCc2cccc(C(=O)Nc3ccccc3)c2)c(I)c1
growth inhibition [1]: 59% (active)
inhibition [2]: 25%
inhibition [3]: 0%
growth inhibition [4]: 100% (active)
outcome [5]: inactive
outcome [6]: inactive
outcome [7]: inactive
outcome [8]: inactive

Cc1cccc(NC(=S)NC2CCN(CCCCCNC(=O)/C=C/c3ccc(Cl)c(Cl)c3)CC2)c1
growth inhibition [1]: 19%
inhibition [2]: 14%
inhibition [3]: 4%
growth inhibition [4]: 97% (active)
outcome [5]: inactive
outcome [6]: inactive
outcome [7]: inactive
outcome [8]: inactive

COc1cc2nc(N3CCC(CNC(=O)c4ccc(-c5ccc(C(=O)N(C)C)cc5C)cc4)CC3)nc(N3CCN(C)CC3)c2cc1OC
growth inhibition [1]: 84% (active)
inhibition [2]: 26%
inhibition [3]: -10%
growth inhibition [4]: 88% (active)
outcome [5]: inactive
outcome [6]: inactive
outcome [7]: inactive
outcome [8]: inactive

Cc1nc2ccc([N+](=O)[O-])cc2c(=O)n1OCc1ccccc1
growth inhibition [1]: -1%
inhibition [2]: 2%
inhibition [3]: -2%
growth inhibition [4]: 98% (active)
outcome [5]: inactive
outcome [6]: inactive
outcome [7]: inactive
outcome [8]: inactive

CC(C)n1c(CC2CCN(CC3CCN(C(=O)/C=C/c4ccc(Cl)c(Cl)c4)CC3)CC2)nc2ccccc21
growth inhibition [1]: 23%
inhibition [2]: 19%
inhibition [3]: -3%
growth inhibition [4]: 101% (active)
outcome [5]: inactive
outcome [6]: inactive
outcome [7]: inactive
outcome [8]: inactive

Cc1ccc(Nc2nc(C)cc(NC3CCN(C)CC3)n2)cc1
growth inhibition [1]: 21%
inhibition [2]: 14%
inhibition [3]: 2%
growth inhibition [4]: 100% (active)
outcome [5]: inactive
outcome [6]: inactive
outcome [7]: inactive
outcome [8]: inactive

COc1ccc2c(c1C1CCN(CCCCNC(=O)c3ccc(NC(=O)c4ccc(Cl)cc4)cc3)CC1)CCCC2
growth inhibition [1]: 99% (active)
inhibition [2]: 19%
inhibition [3]: -2%
growth inhibition [4]: 101% (active)
outcome [5]: inactive
outcome [6]: inactive
outcome [7]: inactive
outcome [8]: inactive

Cc1ccc(CNc2ccc3ncc(-c4cccc(C(=O)NCCN(C)C)c4)n3n2)c(C)c1
growth inhibition [1]: 78% (active)
inhibition [2]: 97% (active)
inhibition [3]: -3%
growth inhibition [4]: 100% (active)
outcome [5]: inactive
outcome [6]: inactive
outcome [7]: inactive
outcome [8]: inactive

CCCNCc1ccc(-c2ccc(CN(CCOC)C(=O)CCCOCc3ccccc3)cc2)nc1
growth inhibition [1]: 13%
inhibition [2]: -2%
inhibition [3]: 2%
growth inhibition [4]: 93% (active)
outcome [5]: inactive
outcome [6]: inactive
outcome [7]: inactive
outcome [8]: inactive

O=C(Nc1cccc(-c2nn3ccccc3c2-c2ccnc(Nc3cccc(N4CCCC4=O)c3)n2)c1)c1cc(F)ccc1F
growth inhibition [1]: 51% (active)
inhibition [2]: 59% (active)
inhibition [3]: 3%
growth inhibition [4]: 99% (active)
outcome [5]: inactive
outcome [6]: inactive
outcome [7]: inactive
outcome [8]: inactive

CCCCCCCN1CCC(CCNc2ccnc3ccc(OC)cc23)CC1
growth inhibition [1]: 86% (active)
inhibition [2]: 5%
inhibition [3]: -2%
growth inhibition [4]: 84% (active)
outcome [5]: inactive
outcome [6]: inactive
outcome [7]: inactive
outcome [8]: inactive

CC(=O)c1ccc(-n2ccnc2)cc1
growth inhibition [1]: -1%
inhibition [2]: -4%
inhibition [3]: -3%
growth inhibition [4]: 92% (active)
outcome [5]: inactive
outcome [6]: inactive
outcome [7]: inactive
outcome [8]: inactive

CN1CCCC(CN2CCN(Cc3cccc(-c4ccc(-c5nc6ccccc6[nH]5)cc4)c3)CC2)C1 (stereo not given)
growth inhibition [1]: 101% (active)
inhibition [2]: 73% (active)
inhibition [3]: -2%
growth inhibition [4]: 100% (active)
outcome [5]: inactive
outcome [6]: inactive
outcome [7]: inactive
outcome [8]: inactive

CCOC(=O)C1=C(C)N=c2sc(=Cc3cc(Cl)ccc3O)c(=O)n2C1c1cc(OC)c(OC)cc1Br (stereo not given)
growth inhibition [1]: 76% (active)
inhibition [2]: 6%
inhibition [3]: -2%
growth inhibition [4]: 97% (active)
outcome [5]: inactive
outcome [6]: inactive
outcome [7]: inactive
outcome [8]: inactive

Cc1onc(-c2ccccc2Cl)c1C(=O)Nc1cc(Cl)c(Cl)cc1Cl
growth inhibition [1]: 57% (active)
inhibition [2]: 3%
inhibition [3]: 7%
growth inhibition [4]: 90% (active)
outcome [5]: inactive
outcome [6]: inactive
outcome [7]: inactive
outcome [8]: inactive

CCN(C(=O)NC)[C@@H]1c2cc(C#N)ccc2OC(C)(C)[C@H]1O
growth inhibition [1]: 2%
inhibition [2]: 3%
inhibition [3]: -8%
growth inhibition [4]: 96% (active)
outcome [5]: inactive
outcome [6]: inactive
outcome [7]: inactive
outcome [8]: inactive

CCC1CN2CCc3c([nH]c4ccccc34)C2CC1CC1=NCCc2c1[nH]c1ccccc21 (stereo not given)
growth inhibition [1]: 47%
inhibition [2]: 20%
inhibition [3]: -8%
growth inhibition [4]: 100% (active)
outcome [5]: inactive
outcome [6]: inactive
outcome [7]: inactive
outcome [8]: inactive

Fc1ccc2nc(-c3cccc(-c4ccc(CN5CCN(c6ccncc6)CC5)cc4)c3)[nH]c2c1
growth inhibition [1]: 67% (active)
inhibition [2]: 39%
inhibition [3]: 0%
growth inhibition [4]: 100% (active)
outcome [5]: inactive
outcome [6]: inactive
outcome [7]: inactive
outcome [8]: inactive

O=C(NCCCc1ccccc1)c1ccc(O)c(-c2cc(Cl)cc(Cl)c2)c1
growth inhibition [1]: 98% (active)
inhibition [2]: -1%
inhibition [3]: -3%
growth inhibition [4]: 99% (active)
outcome [5]: inactive
outcome [6]: inactive
outcome [7]: inactive
outcome [8]: inactive
